Sampled rows, rich in hits. Any-hit rate of the full collection: about 2.2%.
iPSC survival up = enhancers of human iPSC single-cell survival | 360,000 tested, 0.044% active | hiPSC single-cell survival, ATPlite luminescence; 100% = ROCK inhibitor wells, 0% = DMSO | survival enhancement, % at 20 µM; in the data active = survival enhancement above about 18%;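 also: cells exposed to compounds for 16 hours before the ATP read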
KKLEB tox = CF airway cell cytotoxicity counter-screen | KKLEB CF airway cells viability, ATPlite luminescence, overnight; stronger effect = lower value; cells stimulated with P. aeruginosa culture filtrate | activity change (cytotoxicity), % at 5 µM | 360,000 tested, 0.36% active | AID 602141;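 active = corrected activity change at or below -50% at 5 µM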
CF NFkB inh = blocks PAF-induced NF-kB reporter in cystic fibrosis cells; KKLEB NF-kB-GFP reporter, GFP fluorescence overnight; inhibition, % at 5 µM; 360,000 tested, 0.86% active; AID 588850;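 active = at least 50% inhibition at 5 µM, scaled per plate between neutral and stimulator controls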;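 also: PAF is a Pseudomonas aeruginosa culture filtrate used as stimulus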
PPC-1+TRAIL kill = PPC-1 cancer cell killing with TRAIL present; PPC-1 cells + TRAIL, ATPLite viability luminescence; cell killing (% activity), % at 4 µM or 5 µM; 220,000 tested, 0.41% active; AID 1443;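 active = cell killing above 50% in the first pass at 4 µM, then a duplicate retest at 5 µM averaging 50% or more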
TRAIL sens C8 = sensitizes caspase-8 expressing cells to TRAIL | AID 624354 | 360,000 tested, 1% active | NB7+C8 cells + TRAIL, ATPlite viability luminescence | inhibition (viability loss, TRAIL sensitization), % at 10 µM;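 active = compounds causing at least 50% loss of cell viability in the single-dose screen, relative to plate controls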
HIF-2a block = inhibitors of HIF-2a; 360,000 tested, 0.72% active; inhibition, % at 18.8 µM; 786-0 RCC cells HIF-2a reporter, luciferase luminescence, overnight;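 active = inhibition of the luminescence signal of 40% or more relative to plate controls, in a single-dose primary screen at 18.75 µM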
Each line names hits and unclear results; the compound was inactive in the other large screens.

CCc1ccc(-n2c(SCC(=O)c3ccc4c(c3)NC(=O)CO4)nc3ccccc3c2=O)cc1	none
Cc1cc(C(=O)COC(=O)c2n[nH]c(=O)c3ccccc23)c(C)n1C	none (no result: PPC-1+TRAIL kill)
Oc1ccc2ccccc2c1C=NNc1ccccn1	KKLEB tox -81, CF NFkB inh 77 (no result: PPC-1+TRAIL kill)
CC(C)c1ccc(OCC(=O)NC2CC(C)(C)NC(C)(C)C2)c(Br)c1	none (no result: PPC-1+TRAIL kill)
CCCCCc1cc(=O)oc2c(C(CCN(CC)CC)c3cc(OC)c(OC)c(OC)c3)c(OC)cc(OC)c12 (centres undefined)	TRAIL sens C8 75
C[C@H](CO)N1C[C@H](C)[C@H](CN(C)Cc2cncnc2)Oc2cc(Br)ccc2S1(=O)=O	none (no result: PPC-1+TRAIL kill)
O=C(Nc1nc2ccccc2[nH]1)c1ccccc1OC(F)F	TRAIL sens C8 68.8 (no result: PPC-1+TRAIL kill)
COc1ccc(Nc2ncnc3ccc(Br)cc23)cc1OC	none (no result: PPC-1+TRAIL kill)
COC(=O)C1=C(C)N(Cc2ccc(C)cc2)C(=O)/C1=C\c1cc(OC)c(OC)c(OC)c1	HIF-2a block 51
O=C(Nc1cc([N+](=O)[O-])ccc1O)c1ccc2c(c1)C(=O)N(Cc1ccco1)C2=O	none (no result: PPC-1+TRAIL kill)
Oc1ccc(N=Nc2ccccc2)o1	CF NFkB inh 94.8 (no result: PPC-1+TRAIL kill)
Cc1cccc(OCC(=O)O/N=C(\N)c2ccc(Br)cc2)c1	none
COc1ccc2cc(/C=N/NC(=O)c3ccc(CN(c4cccc(Cl)c4Cl)S(C)(=O)=O)cc3)c(Cl)nc2c1	PPC-1+TRAIL kill 51
CN(C)S(=O)(=O)c1ccc(C(=O)Nc2nnc(SCC(=O)N3CCOCC3)s2)cc1	TRAIL sens C8 59.9 (no result: PPC-1+TRAIL kill)
Cc1nc(N/N=C/c2ccccn2)sc1C	PPC-1+TRAIL kill 69.5 (no result: iPSC survival up, KKLEB tox, CF NFkB inh, TRAIL sens C8, HIF-2a block)
Cc1nc(Nc2ccncc2)c2oc3ccccc3c2n1	none
C(C#CCCCCCCCCC[n+]1ccccc1)#CCCCCCCCCC[n+]1ccccc1	CF NFkB inh 53, TRAIL sens C8 91 (no result: PPC-1+TRAIL kill)
N/C(=N\OC(=O)c1ccccc1)C(C(=O)NOC(=O)c1ccccc1)C1CCCCC1 (centres undefined)	TRAIL sens C8 90.8 (no result: PPC-1+TRAIL kill)
O=C(NCc1cccs1)c1nc2c(nnn2Cc2ccccc2Cl)c(=O)[nH]1	KKLEB tox -76.2, CF NFkB inh 88.4, HIF-2a block 75.6
O=C1OCCC1Sc1nnc(-c2ccc(Cl)cc2Cl)o1 (centres undefined)	HIF-2a block 75.7
CCN1CCc2c(sc(NC(=O)c3ccc(S(=O)(=O)N(C)c4ccccc4)cc3)c2C(=O)NC)C1	TRAIL sens C8 55.0 (no result: PPC-1+TRAIL kill)
COc1ccc(-n2c(=S)[nH]c3cc(C(=O)Nc4ccc(OC)c(OC)c4)ccc3c2=O)cc1	KKLEB tox -70.5
Brc1nc(-c2ccccc2)nc(-c2ccccc2)c1Br	TRAIL sens C8 93.9 (no result: PPC-1+TRAIL kill)
COc1ccc(-c2sc3cc4c(cc3c2-c2ccc(OCCN3CCCCC3)cc2)OCO4)cc1	KKLEB tox -77.6, CF NFkB inh 71.8 (no result: PPC-1+TRAIL kill)
CCOC(=O)N1CCN(C(=O)c2ccc(Cn3c(=S)[nH]c4ccc(Br)cc4c3=O)cc2)CC1	TRAIL sens C8 53 (no result: PPC-1+TRAIL kill)
Cc1nn(-c2ccc(Cl)cc2)c(=O)c2ccccc12	none
O=C(NCc1csc(-c2cccs2)n1)C1CCCCC1	none
CC(=O)N(C(C)=O)c1ncc2c([nH]c3ccccc32)c1C#N	CF NFkB inh 89.5
COc1ccccc1C/C(N)=N/OC(=O)c1cccc([N+](=O)[O-])c1	TRAIL sens C8 75.7
CC1=CC(=O)c2ccccc2C1=O	CF NFkB inh 61.8
Cc1ccc([N+](=O)[O-])cc1N=C1C(=O)Nc2ccccc21	none (no result: PPC-1+TRAIL kill)
CC(=O)NC(C(=O)N1CCC(c2nc3ccccc3s2)CC1)C(C)C (centres undefined)	none (no result: PPC-1+TRAIL kill)
COc1ccc(OCc2cc(=O)c3ccc4c(c3o2)C=CC(C)(C)O4)cc1OC	none (no result: PPC-1+TRAIL kill)
COc1ccccc1/C=C/C=C1\Oc2c(ccc(O)c2CN(C)C)C1=O	none
CN1C=C/C(=C\c2cc[n+](C)c3ccccc23)c2ccccc21	CF NFkB inh 56.1 (no result: PPC-1+TRAIL kill)
COc1ccc(/C=C/C(=O)c2cc(F)ccc2OC(=O)c2ccc(OC)c(OC)c2)cc1OC	none
CC(C)(C)c1ccc(OCC(=O)NNC(=S)NC(=O)c2ccco2)c(Br)c1	KKLEB tox -78.2, CF NFkB inh 58.4 (no result: PPC-1+TRAIL kill)
Cc1ccc(S(=O)(=O)n2nc(C)cc2C)cc1	none
Cc1ccc([C@@H]2C[C@H]3[C@@H](CN2S(=O)(=O)c2ccc(C)cc2)C(=O)C[C@@H](c2ccccc2F)N3S(=O)(=O)c2ccc(C)cc2)cc1	none (no result: PPC-1+TRAIL kill)
O=C(O)Cc1sc(N/N=C\c2ccccc2)nc1-c1ccccc1	none
O=C(Cc1ccc(Cl)cc1)NNC(=O)c1ccco1	none (no result: PPC-1+TRAIL kill)
Oc1cccc(C(=S)N2CCC(Cc3ccccc3)CC2)c1	none (no result: PPC-1+TRAIL kill)
C=CCn1c(C)cc(C(=O)COC(=O)c2n[nH]c(=O)c3ccccc23)c1C	TRAIL sens C8 68.7 (no result: PPC-1+TRAIL kill)
CCN(CC)c1ccc(C2NC(=O)c3ccccc3N2)cc1 (centres undefined)	KKLEB tox -80.1, TRAIL sens C8 91.9 (no result: PPC-1+TRAIL kill)
O=C(O)c1cccc(NS(=O)(=O)c2ccc3c(c2)C(=O)c2ccccc2C3=O)c1	none
Cc1ccn2c(Nc3ccc4c(c3)OCO4)c(-c3ccccn3)nc2c1	none
Cc1ccc(-c2nc3cccnc3o2)cc1NC(=O)COc1ccc(C(C)(C)C)cc1	none
COc1cccc(NC(=O)c2ccccc2)c1	none (no result: PPC-1+TRAIL kill)
CC(C(=O)NCc1ccccc1)n1c(CSCCOc2ccccc2)nc2ccccc21 (centres undefined)	none (no result: iPSC survival up, KKLEB tox, CF NFkB inh, PPC-1+TRAIL kill)
Cc1ccc(-c2nc3cccnc3o2)cc1NC(=O)COc1ccc(Cl)cc1C	CF NFkB inh 60.2
CC(C)c1nc(SCC(=O)Nc2nc3c(s2)CCCC3)c2ccccc2n1	none
Cc1ccc(-c2cc(NC(=O)CCl)n(-c3ccccc3)n2)cc1	none
Cc1cc(Cn2nc(-c3ccccc3)cc2C(=O)NCc2cccs2)on1	none (no result: PPC-1+TRAIL kill)
